Lassa entry inh – qHTS for Inhibitors of binding or entry into cells for Lassa Virus. Potency, µM (highest dose often 37.9 µM), hits mostly inhibitors. Lassa virus pseudotype entry inhibition, cell reporter. hit rate 1.2% among 300,000; calls by dose curve; tested in HEK293 cells; also: nearly all actives have a fitted effect of over 50% in size
CHX counter – Cycloheximide Counterscreen for Small Molecule Inhibitors of Shiga Toxin; cell reporter, cycloheximide protein synthesis inhibition counterscreen; max response, %; hit rate 12% among 300,000; in the data active = max response mostly above about 13%, no sharp cut-off; inactive = mostly below about 14%; also: read at 38.3 µM for the half of the compounds with a filed dose
Pf growth 96h – Primary qHTS for delayed death inhibitors of the malarial parasite plastid, 96 hour incubation | P. falciparum luciferase reporter growth, 96 h | Potency, µM (highest dose often 28.7 µM), most hits filed as inhibitors | hit rate 6.9% among 320,000
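Plates of compound plus infected erythrocytes (2% hematocrit, 0.05% parasitemia final) incubate 96 hours, 37 C, 5% CO2. Detection reagent added; reduced luminescence from the parasites' luciferase reporter flags inhibition.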
Pf growth 48h – Primary qHTS for delayed death inhibitors of the malarial parasite plastid, 48 hour incubation; hit rate 5.9% among 310,000; P. falciparum luciferase growth in erythrocytes, 48 h; Potency, µM (series often up to 28.7 µM), most hits filed as inhibitors
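Luciferase-expressing parasites in RBCs, 2% Hct / 0.1% parasitemia final; RPMI 1640 + 0.5% Albumax; 37 C, 5% CO2, one generation; luminescence read-out, lower signal = inhibition.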
Marburg entry inh – qHTS for inhibitors of binding or entry into cells for Marburg Virus | hit rate 1.8% among 300,000 | Potency, µM (series often up to 37.8 µM), most hits filed as inhibitors | Marburg virus pseudotyped entry inhibition, cell reporter | AID 540276, 2011; calls by dose curve; tested in HEK293 cells
Shiga inhibitor – A qHTS for Small Molecule Inhibitors of Shiga Toxin. Vero cells, Shiga toxin protein synthesis inhibition reporter. inhibition, % at 38.7 µM. hit rate 9.2% among 290,000; in the data active = inhibition mostly above about 28%, no sharp cut-off; inactive = mostly below about 43%
Numbers stand for hits; n = inactive; u = inconclusive; x = no result shown. Hits are enriched below; roughly 19% of the tested compounds scored in any of these assays. Unless noted, calls follow the shape of the dose curve; as a rule, active = well fitted inhibition curve with a large enough effect; inconclusive = small, poorly fitted or top-dose-only effect, or another doubt; inactive = no such curve, though single readings can be large or run the other way.

SMILES	Lassa entry inh	CHX counter	Pf growth 96h	Pf growth 48h	Marburg entry inh	Shiga inhibitor
CSCC(=O)N1CCC(n2nccc2NC(=O)CCc2ccccc2)CC1	x	n	u	n	x	n
CC(OC(=O)Cc1ccsc1)C(=O)Nc1ccc(C(N)=O)cc1 (centres undefined)	n	x	u	n	u	x
CCc1ccc(Nc2nc(C)cc(C)n2)cc1	n	52.6	n	n	n	52.4
COc1ccc(OC)c(Cc2nnc(CCC(=O)NCc3ccsc3)o2)c1	n	17	n	n	n	37
CCc1ccc(NC(=O)CCS(=O)(=O)c2cccc3nsnc23)cc1	n	n	x	x	n	n
CC(/C=C1\SC(=S)N(c2ccc(C(=O)O)cc2)C1=O)=C\c1ccccc1	x	n	u	4.7µM	x	n
Cc1c(NC(=O)C(C)N2CC(C)OC(C)C2)c(=O)n(-c2ccccc2)n1C (centres undefined)	n	n	x	n	n	n
CCCNC(=O)C(Cc1ccc(F)cc1)NC(=O)c1ccccc1 (centres undefined)	x	x	u	n	x	x
Cc1cc(Nc2ccc3ccccc3c2)n2ncnc2n1	n	n	n	0.13µM	n	n
CSc1ccc(CNc2ccc(C)cc2)cc1	n	36.4	n	n	n	79.5
CN(C)CC/C=C1/c2cc(F)ccc2CSc2ccc(F)cc21	u	n	u	u	u	n
Cc1cccn2cc(CNS(=O)(=O)c3ccc4ccccc4c3)nc12	u	n	n	n	n	n
COc1ccc(NC(=O)CCS(=O)(=O)c2ccc3c(c2)oc(=O)n3C)cc1OC	u	n	u	n	x	n
O=C(C[n+]1ccccc1)N/N=C/c1cccc(Cl)c1Cl	x	n	u	x	x	n
Cc1[nH]c2ccc(Cl)cc2c(=O)c1CN1CCCC1	n	n	n	n	u	n
CC(=O)c1ccc(NC(=O)CN2CCOCC2)cc1	x	n	13.1µM	n	x	n
CCN(CC)C(=O)c1ncn(Cc2ccccc2)c1C(=O)N(CC)CC	x	x	n	n	x	x
COc1ccc(N(C(C)=O)S(=O)(=O)c2cc(OC)ccc2OC)cc1	n	n	8.3µM	n	u	n
COc1ccc(N2C(=O)CC(N(CCc3ccc(OC)c(OC)c3)C(=S)Nc3ccccc3)C2=O)cc1 (centres undefined)	n	n	u	4.7µM	n	n
Cc1[nH]c2ccccc2c1SCC(=O)N1CCCCC1	x	n	n	n	x	n
CCCNC(=O)Cn1cc(S(=O)(=O)N2CCCC2)c(S(=O)(=O)N2CCCC2)c1	n	n	n	u	n	n
O=C(CSc1nc2ccccc2n1Cc1ccccc1)NCc1ccccc1	n	x	x	x	x	x
CCOC(=O)N1CCN(CC(O)COCCC23CC4CC(CC(C4)C2)C3)CC1 (centres undefined)	n	n	n	x	u	n
C/C(=N\NC(=O)c1nnn(-c2nonc2N)c1-c1cccs1)c1cccnc1	u	n	u	n	u	n
O=C(CCNC(=O)c1ccccc1Cl)NCC12CC3CC(CC(C3)C1)C2	n	n	n	n	u	n
SMILES	Lassa entry inh	CHX counter	Pf growth 96h	Pf growth 48h	Marburg entry inh	Shiga inhibitor
CCN(c1ccccc1)S(=O)(=O)c1cc(NC(=O)COC(=O)C2CC2)ccc1Cl	u	n	u	u	n	n
CC1COC2=C1C(=O)C(=O)c1c2ccc2c1CCCC2(C)C (centres undefined)	x	n	x	x	x	53
O=C(CSC(=S)N1CCCC1)c1ccccc1	x	48	n	n	x	67
O=C(NC(=S)NC1CCCCCCCCCCC1)c1cccnc1	n	n	n	x	u	n
Cc1cc([N+](=O)[O-])ccc1NC(=O)CCC(=O)N1CCCCCC1	n	n	n	n	n	n
Cc1coc2c1C(=O)C(=O)c1c-2ccc2c1CCCC2(C)C	x	24	u	u	x	39
CCCN1CCC(NC(=O)CCc2nnc(Cc3cc(OC)ccc3OC)o2)CC1	n	n	n	n	n	n
Cc1cc(C)c2c(c1)/C(=N/NC(=O)c1ccc(O)cc1)CCC2	n	22	n	u	u	36
Cc1ccc2cc3cc(C(=O)Nc4ccc(F)cc4Cl)oc3nc2c1	n	x	x	x	x	x
CCn1c(NCCO)nc2c(c1=O)C(C)(CC)Cc1ccccc1-2 (centres undefined)	n	n	u	n	n	n
CCCSc1ccc([C@@H]2[C@H]3C(=O)N(CC)C(=O)[C@H]3[C@]3(C(=O)OC)CCCCN23)cc1	x	x	7.38µM	13.1µM	x	x
NS(=O)(=O)c1ccc(CCNC(=O)c2ccccc2[N+](=O)[O-])cc1	n	n	n	n	u	n
Cc1onc(-c2ccccc2)c1-c1csc(N/N=C/c2ccccc2)n1	u	n	u	u	u	n
N/C(=N\OC(=O)c1ccccc1Cl)c1ccc(Cl)cc1	u	49	n	n	u	63
O=C1/C(=C/c2ccccn2)SC(=S)N1c1ccc(O)cc1	x	30	n	n	x	67
COc1ccccc1OCCCn1c(=O)oc2ccccc21	n	23.5	n	n	u	42.9
O=C(Nc1ccc2c(c1)CCC2)c1ccccc1	u	31	n	n	u	48
O=C1c2ccccc2C(=O)N1CCSc1ccccc1	u	34	n	x	u	n
Nc1ccccc1SCc1cn2cccnc2n1	x	24	n	n	x	80
CCN1C(=O)C(O)(C2COC(C)(C)CC2=O)c2ccccc21 (centres undefined)	n	n	n	n	n	n
O=C(CN1CCCC1)N1c2ccccc2Sc2ccc(Cl)cc21	x	n	n	n	x	n
COc1ccc(OC)c(C(=O)C(=O)c2cc(OC)ccc2OC)c1	n	x	x	x	u	x
CC1(CC(=O)N/N=C/c2ccc(-c3ccc(Cl)cc3)o2)OCCO1	n	15	u	n	u	n
CCc1ccc(C2=NN(CCC(=O)NC3CCCCCC3)C(=O)CC2)cc1	x	n	10µM	u	x	n
Cc1cc(C(=O)OCC(=O)N2CCCCCC2)ccc1[N+](=O)[O-]	x	x	n	n	x	x
SMILES	Lassa entry inh	CHX counter	Pf growth 96h	Pf growth 48h	Marburg entry inh	Shiga inhibitor
CC1CN(C(=O)c2ccc(COc3ccc(C(C)C)cc3)o2)CC(C)O1 (centres undefined)	x	54.2	n	n	x	195.5
COc1ccc(Cl)cc1C(=O)Nc1ccc(NC(=O)C(C)C)cc1	u	n	n	n	n	n
COc1ccc(OC)c2c1C(=O)c1ccccc1C2=O	n	n	n	n	n	n
CC(C)Cn1c2c(c(O)c(C(=O)Nc3nccs3)c1=O)CCCC2	n	n	n	n	n	n
CCOC(=O)c1ccc(NC(=O)c2ccc(CN3C(=O)CCn4nc(C)cc43)cc2)cc1	n	x	x	x	x	x
CCN(C(=O)/C=C/c1ccc(OC)cc1)C1CCS(=O)(=O)C1 (centres undefined)	n	x	u	n	n	x
COc1cc(/C=N/Nc2nc3c(c(=O)n(C)c(=O)n3C)n2Cc2ccccc2)ccc1OC(=O)c1ccco1	u	n	9.3µM	10µM	u	n
Cc1ccc(NC(=O)CCc2nnc3ccc(N4CCOCC4)nn23)cc1C	x	n	n	u	x	n
CCC(C)(C)NC(=O)C(c1cccc(OC)c1OC)N(CCOC)C(=O)CCC(=O)Nc1cc(C)on1 (centres undefined)	n	n	10µM	n	n	n
CC(C)C[C@H]1CN=C(Nc2ccccc2)N1CC1CCCC1	x	n	u	u	x	n
O=C(Nc1cccc(Cl)c1N1CCCC1)c1ccco1	n	n	n	n	n	n
CCOc1ccccc1C(=O)N1CCN=C1SC	n	n	15µM	x	n	n
